# HepG2 viability = qHTS for Inhibitors of TGF-b: Cytotox Counterscreen; AID 588856, 2011; Potency, µM (titrated, usually from 46.1 µM), for the others: at the top dose activity change, negative = cytotoxicity, most hits filed as cytotoxic; HepG2 CAGA-GFP viability, ATP luminescence, 18 h; 410,000 compounds, 0.76% hits
#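 CellTiter-Glo luminescence gave cytotoxicity after 18 hours at 37 degrees C. The cells were HepG2 CAGA-GFP in 1% FBS DMEM, stimulated with 500 pg/mL TGF-beta after compound addition. %Activity was normalised to no-cell wells (complete cell-killing) and DMSO (no toxicity), and curves were fitted and classified.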
# KB-V1 cytotox = qHTS assay for MDR1-selective chemotherapeutics: Primary screen using the drug-selected MDR subline cells KB-V1; KB-V1 MDR cells viability, CellTiter-Glo, 72 h; Potency, µM (doses to about 46.1 µM), usual class: cytotoxic; AID 1347076, 2019; 400,000 compounds, 3.4% hits; note: % is set by controls: 0 for no effect and ±100 for the full control effect; nearly all actives have a fitted effect of over 60% in size
#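 KB-V1 MDR subline cells in DMEM (phenol-red free, 10% FBS) exposed to compounds in qHTS concentration series for 72 h at 37 degrees C. Viability read by CellTiter-Glo luminescence; concentration-effect curves fitted after normalization and correction.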
# HT1080NT lethal = qHTS for induction of synthetic lethality in tumor cells producing 2HG: qHTS for the HT-1080-NT fibrosarcoma cell line. AID 686970, 2013. Potency, µM (doses to about 46.1 µM), inactives show top-dose activity, negative = less viability, usual class: cytotoxic. HT-1080-NT fibrosarcoma viability, CellTiter-Glo ATP luminescence, 48 h. 360,000 compounds, 1.6% hits;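 note: NT is the 2HG producing partner of a matched IDH1 knockdown line; 0% = DMSO-treated cells and -100% = media-only wells without cells; nearly all actives have a fitted effect of over 55% in size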
#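 Toxicity toward the 2HG-producing NT line was scored as %Activity, normalised to DMSO and no-cell wells, from CellTiter-Glo luminescence after 48 hours' treatment.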
# KB-3-1 cytotox = qHTS assay for MDR1-selective chemotherapeutics: Primary screen using the parental adenocarcinoma cell KB-3-1; AID 1347075, 2019; Potency, µM (doses to about 46.1 µM), hits mostly cytotoxic; KB-3-1 viability, CellTiter-Glo ATP luminescence, 72 h; 400,000 compounds, 1.4% hits; note: % is set by controls: 0 for no effect and ±100 for the full control effect; nearly all actives have a fitted effect of over 60% in size
#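 Here the drug-naive KB-3-1 line serves as comparator for MDR sub-line selectivity; cells received compound titrations, 72 h at 37 °C, then CellTiter-Glo readout.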
# HT1080 IDH1KD tx = qHTS for induction of synthetic lethality in tumor cells producing 2HG: qHTS for the HT-1080-IDH1KD cell line. HT-1080 IDH1 knockdown viability, ATP luminescence, 48 h. Potency, µM (top dose mostly 46.1 µM), without a hit: top-dose activity, negative = toxicity, hits mostly cytotoxic. 360,000 compounds, 2% hits. AID 686971, 2013;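 note: 0% = DMSO wells and -100% = cell-free medium wells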
#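 After a 2 h attachment period, IDH1KD HT-1080 cells took pin-transferred compound for 48 h at 37 °C; ATP-based luminescence after 10 min room-temperature reagent incubation reported viability.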
# TGFb SMAD3 inh = qHTS for Inhibitors of TGF-b; HepG2 CAGA-GFP TGF-b/SMAD3 reporter, GFP fluorescence, 18 h; TGF-beta stimulated, 500 pg/mL final; AID 588855, 2011; Potency, µM (series often up to 46.1 µM), for inactives: top-dose activity, negative = inhibition, most hits filed as inhibitors; 410,000 compounds, 1.2% hits; note: % is set by controls: 0 for no effect and ±100 for the full control effect; nearly all actives have a fitted effect of over 65% in size
#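 HEPG2 CAGA-GFP reporter cells (1000/well, DMEM with 1% FBS) received compounds, then recombinant TGF-beta at 500 pg/mL final for 18 hours at 37 degrees C. Per-cell GFP summed per well was normalised to unstimulated and stimulated DMSO controls before curve fitting.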
# * = called active by the depositor; i = inactive; u = inconclusive; x = not tested or not shown; [ ] = dose if it differs, or a comment. Rows were chosen to be rich in hits. Some 6.6% of all compounds tested hit in one or more screens of this group. Calls come from the whole dose curve; as a rule, active = well fitted curve in the direction sought with a large enough effect; inconclusive = small, poorly fitted or top-dose-only effect, or another doubt; inactive = no such curve, though single readings can be large; an effect the other way counts as inactive or inconclusive. Potency is the fitted concentration of half-maximal effect.
SMILES,HepG2 viability,KB-V1 cytotox,HT1080NT lethal,KB-3-1 cytotox,HT1080 IDH1KD tx,TGFb SMAD3 inh
N#CCC(=O)N/N=C/c1cc(-c2ccccc2)n(-c2ccc(Cl)cc2)c1-c1ccccc1,11%,i,u,i,21µM*,u
O=c1[nH]c2c(-c3nc(-c4ccc(F)cc4)cs3)c(O)cn2c2ccc(Br)cc12,-13%,i,x,i,x,41%
C#CCOCCOCCOCCNc1nc(N2CCN(C(=O)CCCCCCCCCCNC(=O)[C@@H](CCSC)n3cc(CCO)nn3)CC2)nc(N2CCN(C(=O)CCCCCCCCCCNC(=O)[C@H]([C@@H](C)CC)n3cc(CCCCN=C(N)N)nn3)CC2)n1,-76%,u,u,16µM*,u,u
O=C(Nc1ccc(Cl)c(Cl)c1)Nc1nnc(CSc2ccccc2)s1,-5%,15µM*,-4%,u,-1%,u
O=C(Nc1ccc(Cl)c(Cl)c1)c1cccc(S(=O)(=O)NCc2cccnc2)c1,-23%,i,7.3µM*,i,23µM*,u
COCCCNC(=O)CSc1nc2sc(C(=O)OC)c(C)c2c(=O)n1N,-8%,i,21%,i,12%,17%
COc1cc(S(=O)(=O)N2CCOCC2)ccc1NC(=O)CN1c2cccc3cccc(c23)S1(=O)=O,23%,u,0%,i,0%,34%
O=c1[nH]c2cc3ccccc3cc2nc1-c1nnnn1C1CCCC1,x,i,u,5.8µM*,16µM*,x
Cc1cc2ccccn2c1C(=O)c1ccc([N+](=O)[O-])o1,11µM*,u,u,u,16µM*,11µM*
CSc1ccccc1NC(=O)CN(Cc1ccc(Cl)cc1)S(C)(=O)=O,-3%,i,-4%,i,1%,-29%
CC1CCCCN1S(=O)(=O)c1ccc(C(=O)Nc2nnc(-c3ccco3)o2)cc1 (stereo not drawn),-42%,5.8µM*,-21%,u,-25%,u
CC(C)(C)c1ccc(C(=O)N2CCC2(C)C(=O)Nc2cccc(C#N)c2)cc1 (stereo not drawn),-21%,i,u,i,u,-14%
COc1ccc(Cl)cc1NC(=O)COC(=O)c1c(-c2ccccc2)noc1C,-14%,u,-6%,i,-23%,-22%
COc1ccc(CCCC(=O)NCc2ccccc2)cc1C,-21%,6.5µM*,u,u,u,-15%
CCOc1cc(C)c(Cl)cc1S(=O)(=O)NCc1ccc2c(c1)OCO2,2%,13µM*,u,u,u,3%
COc1cc(OC)c(-c2nc3cnccc3n2C)cc1OC,-3%,i,10%[9.24 µM],i,-18%,11%
O=C(NCc1nnnn1-c1ccc(F)cc1)c1ccc([N+](=O)[O-])o1,-180%,u,u,18µM*,12µM*,14µM*
COc1ccc(NC(=O)CSc2nc(-c3cccs3)cc(C(F)(F)F)n2)cc1Cl,3%,5.2µM*,x,i,x,-4%
COc1ccc(/C=C2\CC/C(=C\c3ccc(OC)c(OC)c3)C2=O)cc1OC,-53%,u,u,18µM*,u,4%
S=C(Nc1ccccc1Cl)N(CCCN1CCOCC1)Cc1ccco1,-2%,21µM*,8%,i,11%,-4%
COc1ccc(CNc2nc(N)nc3nc[nH]c23)cc1,-23%,i,x,i,x,2%
CN1CCN(S(=O)(=O)c2ccc(N(C)Cc3ccc(C(F)(F)F)cc3)c([N+](=O)[O-])c2)CC1,-22%,i,u,i,u,0%
O=[N+]([O-])c1ccccc1NS(=O)(=O)c1ccccc1,-2%,i,-1%,i,-7%,6%
COc1cccc(N2CC(NC(=O)COc3ccc4ccccc4c3)CC2=O)c1 (stereo not drawn),-18%,x,x,x,x,-14%
Cc1ccc(CN2CCC(CNC(=O)Nc3ccc(C)c(C)c3)C2)cc1 (stereo not drawn),-78%,i,x,i,x,u
SMILES,HepG2 viability,KB-V1 cytotox,HT1080NT lethal,KB-3-1 cytotox,HT1080 IDH1KD tx,TGFb SMAD3 inh
COc1ccc(Cl)cc1-c1cc(C(=O)Nc2ccc(C)c(NS(C)(=O)=O)c2)[nH]n1,-73%,i,21µM*,i,23µM*,u
Cc1ccccc1NC(=O)Cn1c(=O)n(CCCC(=O)NCc2ccc3c(c2)OCO3)c(=O)c2ccccc21,-17%,u,x,i,x,0%
COc1ccc(-c2cc(C)no2)cc1S(=O)(=O)N1CCN(c2cccc(C)c2)C(C)C1 (stereo not drawn),9%,u,u,12µM*,u,u
COc1ccc(CNC(=O)c2sc(=O)n(Cc3ccccc3OC)c2C)cc1,2%,9.2µM*,7%,u,6%,0%
CCC(=O)c1ccc(OCCn2cnc3ccccc32)cc1,-7%,21µM*,-8%,i,-5%,-11%
O=C(c1ccccc1)c1ccc(OCC(O)CN2CCN(S(=O)(=O)N3CCCCC3)CC2)cc1 (stereo not drawn),-31%,2.1µM*,-12%,23µM*,u,2%
COc1ccc(Nc2nc3ccccc3n3c(N)nnc23)cc1,-24%,i,x,i,x,5%
Cc1ccc(/C=N/Nc2nc(N3CCCCC3)nc(N3CCCCC3)n2)o1,-1%,i,-1%,i,1%,17%
Cc1cccc2c(C(O)c3c[nH]c4c(C)cccc34)c[nH]c12,2%,i,x,i,x,-19%
Cc1csc2nc(O)c(C(=O)NCCCc3ccccc3)c(=O)n12,-15%,16µM*,-4%,u,10%,-16%
COc1ccc(OCC(=O)Nc2c(C(=O)N(CCN(C)C)Cc3ccco3)oc3ccccc23)cc1,-51%,i,u,u,u,22µM*

# High-throughput results deposited in PubChem by National Center for Advancing Translational Sciences (NCATS).
